Experimental data published in the supplement of paper PMC10681739.

What was measured:
[1] = target: T1, ETS1 (UniProt P14921); test: ETS1 binding intensity (PBM fluorescence), ETS1 alone (arbitrary fluorescence units); higher = stronger binding; settings: ETS1 concentration 1 nM; RUNX1 concentration 0 nM
T1 sequence: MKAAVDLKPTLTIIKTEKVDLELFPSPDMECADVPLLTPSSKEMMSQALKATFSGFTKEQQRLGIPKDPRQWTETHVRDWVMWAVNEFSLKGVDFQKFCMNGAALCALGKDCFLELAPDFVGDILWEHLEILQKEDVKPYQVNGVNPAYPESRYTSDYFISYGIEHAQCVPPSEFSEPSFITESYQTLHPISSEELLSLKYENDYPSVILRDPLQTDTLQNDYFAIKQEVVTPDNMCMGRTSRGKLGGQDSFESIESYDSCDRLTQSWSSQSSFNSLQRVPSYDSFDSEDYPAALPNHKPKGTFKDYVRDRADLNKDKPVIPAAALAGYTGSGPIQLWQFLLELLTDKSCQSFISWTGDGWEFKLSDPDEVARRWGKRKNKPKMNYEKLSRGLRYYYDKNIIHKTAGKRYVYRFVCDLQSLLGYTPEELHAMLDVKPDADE

[2] = target: RUNX1 (UniProt Q01196); test: RUNX1 binding intensity (PBM fluorescence), RUNX1 alone (arbitrary fluorescence units); higher = stronger binding; settings: RUNX1 concentration 2 nM; ETS1 concentration 0 nM
Chain of RUNX1 (Q01196 whole entry): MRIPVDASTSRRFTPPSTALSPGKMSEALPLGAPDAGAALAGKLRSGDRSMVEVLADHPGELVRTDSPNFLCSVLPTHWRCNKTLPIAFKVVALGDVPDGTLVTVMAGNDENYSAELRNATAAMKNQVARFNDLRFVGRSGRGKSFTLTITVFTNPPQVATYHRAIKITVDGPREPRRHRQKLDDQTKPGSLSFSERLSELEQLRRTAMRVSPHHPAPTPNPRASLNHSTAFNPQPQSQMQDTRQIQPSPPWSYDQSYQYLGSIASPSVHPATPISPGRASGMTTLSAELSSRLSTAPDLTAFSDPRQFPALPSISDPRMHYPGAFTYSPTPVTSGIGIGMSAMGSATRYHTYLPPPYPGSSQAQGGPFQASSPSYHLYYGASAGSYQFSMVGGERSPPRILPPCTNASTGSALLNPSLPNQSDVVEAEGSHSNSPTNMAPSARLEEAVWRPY
Experimental: (§1)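 Cooperative gcPBM on 36-bp genomic probes with neighbouring ETS1 and RUNX1 sites. Recombinant human RUNX1 (2 nM) was incubated alone or with ETS1 (25 nM) and detected with anti-RUNX1 antibody plus Alexa488 secondary. Values are medians over 4 replicate spots; the RUNX1+ETS1 data were normalised to the RUNX1-only data. The probes sit in constant array flanks that are not printed.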

[3] = target: T1, ETS1; test: ETS1 binding intensity (PBM fluorescence) in presence of RUNX1, normalised to ETS1-only experiment (arbitrary fluorescence units); higher = stronger binding; settings: ETS1 concentration 1 nM; RUNX1 concentration 25 nM
[4] = target: RUNX1 (UniProt Q01196); test: RUNX1 binding intensity (PBM fluorescence) in presence of ETS1, normalised to RUNX1-only experiment (arbitrary fluorescence units); higher = stronger binding; settings: RUNX1 concentration 2 nM; ETS1 concentration 25 nM
Experimental: as §1
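Wherever RUNX1 binding intensity (PBM fluorescence) in presence of ETS1, normalised to RUNX1-only experiment is given: Full-length recombinant human ETS1 or RUNX1 bound to double-stranded 36-bp genomic probes on microarrays, detected by protein-specific primary antibody and Alexa488 secondary, spot fluorescence as median of four replicate spots.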
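Wherever RUNX1 binding intensity (PBM fluorescence), RUNX1 alone is given: Full-length recombinant human RUNX1 bound to double-stranded 36-bp genomic probes on a high-density microarray, scored as Alexa488 fluorescence per spot via anti-RUNX1 antibody, median of four replicate spots.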

Sequence	ETS1 binding intensity [1]	RUNX1 binding intensity [2]	ETS1 binding intensity [3]	RUNX1 binding intensity [4]
GACTTCCTGTTGAAGATTGGCCTCTGCGGTACCACG	951	2700	2350	9740
GAGCCACCGGAAACGGAGCTGCGGCCGCGCCCCGCC	5340	747	7820	1650
CCCACTTCCTGTCCCTGCATGCTGTGGGGCAGGCAG	1500	784	1570	2420
CGAGCAGGAAGTGGCAAGATTTGATAGGCGGTCAGG	1970	739	2940	1450
CTTGTTCTATTTCCTGTTTGTGGTGAGTGACTGTCT	4300	1520	8610	3140
CTCAGGAATGCGGAAGTGCTCTGTGGGCACCCACCA	2970	707	5950	1560
GACGGCCCCAGCGGAAGTGGTTGCCTTGGTTTGCGC	9920	734	10300	2190
ATCACAAGCAGAGGATGTGGTTAGTGTTTCGTTCCA	804	995	5580	2160
AACCCACCGGATGGAAGCTGCCACTCAGCCGCAGGA	1100	836	1700	1030
CTCCGATTGAGAACAGGAAGCCACAGGCCAATACAA	2660	831	3260	931
GAGACAGGAAATGTAGACTTGAGTCCTGTGGTAAAC	1910	739	6740	1260
GACAGTCATGTTTCAGGATGTGGTTTTAGCCAAAGG	1550	816	13200	1710
CTGCTGCTTTTAGGATGTGGTTTTATTATTGTCGGG	670	1020	4960	1340
TCTAACGCTGAAGGAGGATGTGGTTTCCTATTGGAC	1770	880	11500	2110
TCCAGGATGTGGGATGCCGTGCTGTACCGCATGTCA	498	652	1030	1160
CTCACAACTCGCGTCCGGCGGAGACCACAATTCCCG	412	863	530	1230
CCATTCTTCCGGTGGAGATGGCTGCGGCCGTGGCGG	568	714	588	2240
CCACCGTCCCCGGAAATAACCGCGCCTGCCTCTCAA	1940	1330	3290	2090
GAAACCCCATGGGCAGGATGTGGGTGAGCTGTCTGG	3380	742	5020	1280
CAAAAGTGCTTCCTCTCGAGGGGTTGTGGTTCTTAC	396	716	520	1070
AACGACAAACCGGAAGTATGGTTTGCCGCCTGAAGC	17000	754	19500	1620

Sequence	ETS1 binding intensity [1]	RUNX1 binding intensity [2]	ETS1 binding intensity [3]	RUNX1 binding intensity [4]
TGGAAGCGGCTTCCGGGGTGAATGCGGTTGGATCGT	1150	1030	3990	3030
GGGCCCACATCCGGCGCGCGCAACCGCAGCCTACTG	1120	2530	6540	13100
CTGGTTTCATTTCCGGGTGCGGCTTCTGTCATAAAG	1900	924	2350	2460
AAATGTGGCCGGATGCTCTGTGGGCGGGCGGCAGCT	2890	700	3770	1300
CAACAACCGGAAGTGGGGCGGGCCGCAGTACCCGCC	14900	701	15800	3010
TCCCCGGCAGCTTCCTCGCCCCGACCGCAGTGTTCC	368	1780	798	1570
TGAGTCACATCCTGCAGGGCTGCGGTATCCTGGCTT	773	928	1680	3310
AGCTTTCCTTTTCCGGTTGCGGCGCCGCGCGTTGAT	1800	926	1820	2340
CGAAGCCGGAAATGCTGAGTGTGCGGGGCCGAACGT	4230	694	4980	1220
TTGCTCCCGGAAGCCCCGCCCGACCGCGGCTCCTGA	999	865	1970	1210
CCACCCACTTCCTGCCCTAGCTAGTGTGGTATTTTT	1050	907	1640	7970
GAGGGGTGGGGGAGGAAGGCTGCGGTTTCTGCTGGG	390	8430	2180	11100
CCCCACATCCGGGGGCCGGGGCCGGGCTGTGGGCTT	524	739	516	2140
GTTTAACAGGAAACCCTGCAGACCACAGGTTCTGTC	1220	807	3630	1680
GCTCGGAAATACCAATATTGGGCTGTGGTATTTGAA	412	911	626	953
CGTACGCGCACTTCCGGTCTTTGTGGCTTGCAGCTC	18000	853	34400	2610
GGCAACCCAAGGAAGTATCTCTGAAACCACACAACA	540	1040	1190	1110
CAGATTCCCGGAAAGGGGGACATGTAGCCGCAAAAG	509	815	1990	1040
GCAGAGTTTACAACAGGATGTGGTTATTGGCGCTGC	8870	777	46800	4380
GCAGCCCAGCTTCCTGCAGACCAAAACCACAAGCAG	542	1390	2540	4140
GCAGCTCTGGCAGGATGCGGTTAAATATGTATCCAC	2010	1920	12700	7800

Sequence	ETS1 binding intensity [1]	RUNX1 binding intensity [2]	ETS1 binding intensity [3]	RUNX1 binding intensity [4]
AACTAGGCTTTTCTTTCCTGTGGTCCTTAAGGAGGC	461	929	329	1020
GCGCGGCGCGACCGGACGCTGCGGGCGGGGAAGAGG	3230	734	5990	929
AACATCCTGTGTAAAGAGAATTGAATGTGGTTTTCT	559	821	1360	2600
GTCTTTCACTCCACTTCCGCCCCCACAAAACATACA	2850	6600	3620	6600
GCGCTACAGGAACTTCCTGCGCGGTTGCTGTCGTTG	1360	702	1570	1180
GGTGACACGGCCGGCTTCCTGCCGCAGAGCTCCTGG	719	768	639	1040
GTTATTCTCCCCTTCCTGTGGTGTGTTTTGATGGTA	702	1120	626	1590
AACTGCCTGGTGGCCGGAAACCGCTGGAGGGAGGGC	4740	793	10100	1130
GCGCTTCCTGCCAGCTTGGAGGATAACCGCCTACCG	505	754	513	1730
GAAGGCGGTTCCGGTTCGCGGCGGTTCCCGGGTTTT	515	794	466	1820
CCTGTTTCCTGCCATCTGCCCTTCCTTTGTGGTCAA	774	3310	1260	6290
CCCGACTTCCGCCGCTGGTGGCCACCCGCAGGTAGT	732	789	1050	2050
GCCGCGCGGAAGCCTCCGCCCTGTGGTTTTGGAGCC	368	1030	993	1530
CTACTTTCCGGTCAACGCGGCCTGCGGTACCACCTC	438	1160	720	2720
CTGGAGAGGATGTGGCCCCAGTGTGGTTCTGTAACT	610	837	776	1170
GGGAGGTGTCCAGGAAGTGGTTGGAGAGTCTGGTCT	2240	756	3340	1020
CCGCTTCCGGCCTTCGCCCGGCTTACCCGCGTCGCA	1490	1070	1740	2920
CTACCGGAAATGCAGCACCACGTAAAATGCGGTCGG	3650	912	15800	2050
GCCTGTCGCAGGAACGGAAGTGGTTACGGCCCTAGT	8480	830	19800	3500
GACCTGCCTTCCGGCCTCCGTCACATGACCGCACAG	556	1110	1210	2000
TTTGATTTCCTGTCTCCATGTTGTGGTCAAGATTGC	1080	1370	2990	4420

Sequence	ETS1 binding intensity [1]	RUNX1 binding intensity [2]	ETS1 binding intensity [3]	RUNX1 binding intensity [4]
ACAAAACAAACACATCCCCCAAACCGCCAAACTACA	606	1310	627	1300
CGACTTCCGTCCCTGGGTGGGATCGAACCACCAACC	532	1100	540	2780
CGATTCCGGAGACAGGCCCCACCGTGCGGTAAACTG	550	835	810	931
GCGCAGGTCCCGGATGTTGCGGACAGTATGAGGCAA	3250	661	4560	1570
ACCCACCCGGAAGTCCTCCTGGCCCACAAGCTCCGC	2360	992	2270	1630
CTCCGCCAGCCACCGGAACTGCGGCCCAGCAAAAAG	2590	927	2320	949
GCCACTATTTCCTGCCTTCTGCGGCTGAGAGTCCCA	981	1220	997	3520
CCTTGCTGCAGGATGCTCTAACCACAAGCCCAGGAG	528	2370	2720	5330
CATGACGAAGGGGAAGGATGTGGTTTGAGGGCAGCA	774	847	8460	1310
TAAAGAAACAGGATGACTGTGGTTTACTGCGAGCAT	500	830	1000	1150
AACGGACCCGGAAGGGGCAGGTCTTGTGGGCGGGTC	814	822	1420	904
TGATTAAAAACAGGATGTGGGTGAATAGTCATGCAT	4810	759	7580	2490
CTAGGCCACCGGAAGTCTCCGCAGTGGTTTTGCAAA	14900	762	25800	1610
CAAGGGAACATCCTTAAACAGCTTGTGGTATTGCTG	735	878	1060	1060
GTGGCCTCTTCAACAGGAAACCACAATATTTTTGTT	4610	1410	10500	2710
AACCCCAAAACGGAAACACCGGAGCCACAAGCTGAG	731	900	961	1300
TGCGCCGGAAGTGCATGAGCTGCCGATGTGGTGCTT	4760	715	5410	1220
GCCTGCACCCTAGTTCCGGTGTGGGTGGAGGGGCCG	1040	4050	999	4850
